# From PubChem BioAssay (NCI)
# Compounds without any hit were thinned out: in the full panel of roughly 79,000, 15% have a hit. Values without a mark were called inactive. Calls of active or inactive are those of the source. No stated cut-off is given here; in the data, active means growth inhibition above about 70%; inactive means the rest.
# Legend:
# [1] = NCI Yeast Anticancer Drug Screen. Data for the rad50 strain (AID 155);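 further: 0% = growth of vehicle-only cultures of the same strain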; settings: S. cerevisiae rad50 strain growth inhibition; at 50.0 µM; hits give high values
# Summary of the method: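 Compounds were tested on a yeast strain with an engineered DNA damage repair alteration; the reported value is growth inhibition normalised to vehicle treatment.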
# [2] = NCI Yeast Anticancer Drug Screen. Data for the mec2-1 strain (AID 157); settings: S. cerevisiae mec2-1 strain, at 50.0 µM, hits give high values
# Summary of the method: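 Using mec2-1 yeast: add compound, measure growth, express inhibition versus vehicle-treated cultures.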
# [3] = NCI Yeast Anticancer Drug Screen. Data for the sgs1 mgt1 strain (AID 161);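 further: 0% = growth of cultures given vehicle only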; settings: S. cerevisiae sgs1 mgt1 strain, at 50.0 µM, hits give high values
# Summary of the method: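 Percent growth inhibition was derived by comparing compound-exposed mutant yeast with vehicle-exposed cultures. The strain carries alterations in DNA damage repair.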
# [4] = NCI Yeast Anticancer Drug Screen. Data for the cln2 rad14 strain (AID 165);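 further: 0% = growth equal to vehicle treated cultures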; settings: S. cerevisiae cln2 rad14 strain, at 50.0 µM, hits give high values
# Summary of the method: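 Yeast strain cln2 rad14, bearing defects in cell cycle control and DNA repair, serves as the test system; values reflect growth inhibition compared with vehicle.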
# [5] = NCI Yeast Anticancer Drug Screen. Data for the bub3 strain (AID 167); settings: S. cerevisiae bub3 mutant strain, at 50.0 µM, hits give high values
# Summary of the method: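 Growth of a checkpoint-deficient yeast mutant is measured after compound exposure. Values represent inhibition relative to vehicle.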
# [6] = NCI Yeast Anticancer Drug Screen. Data for the mlh1 rad18 strain (AID 175); settings: S. cerevisiae mlh1 rad18 strain growth inhibition; at 50.0 µM; hits give high values
# Summary of the method: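 Steps: expose repair-defective yeast to compound; measure growth; express inhibition against vehicle-treated controls.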
SMILES,growth inhibition [1],growth inhibition [2],growth inhibition [3],growth inhibition [4],growth inhibition [5],growth inhibition [6] [%]
CCN(CC)CCN1C(=O)c2cccc3cc(N)cc(c23)C1=O,-1.9%,-27.3%,-7.4%,-3.75%,-9.6%,
Cc1ccc(N=C2N=C(N3CC(C)OC(C)C3)c3ccccc32)cc1 (stereo not drawn),-12.9%,-22.9%,-15.6%,-7.8%,0%,
C[C@]12CCC(=O)C=C1CC[C@@H]1C2=CC[C@]2(C)/C(=C\CO)CC[C@@H]12,7.5%,-14.4%,10.8%,-5.4%,-10.8%,
CC(Oc1cc(Cl)c(Cl)cc1Cl)C(=O)NC(Cc1ccccc1)C(=O)O (stereo not drawn),8.5%,9.45%,13.5%,25.6%,-0.45%,
Oc1ccc2ccccc2c1Br,45.9%,55.5%,40.2%,26.1%,44.2%,
O=C1NC(O)c2cccc(F)c2O1 (stereo not drawn),20.4%,6.3%,43.4%,31.5%,6.7%,
COc1ccc(CCc2nccn2C)cc1OC,-69.3%,-54.9%,-34.7%,-16.4%,-7.95%,
CC1(C)[C@H](C(=O)O)N2C(=O)[C@@H](NC(=O)C(c3ccccc3)c3ccccc3)[C@H]2S1=O (stereo partly drawn),-53.5%,-8.25%,-10.4%,3.65%,-3.9%,
CC(C)/C=C1\CCC(CN2CCCC2)C1=O (stereo not drawn),61.5%,34.6%,48.5%,44.5%,40.7%,
N#C/C(=C\c1cccs1)C(=O)c1ccco1,10.2%,4.65%,24.1%,25.2%,17.2%,
CC(C)(C#N)C(C)(C)c1cnc2ccccc2c1,15.2%,-7.15%,-9.4%,-52.5%,-2.25%,
CN(C)C=Nc1cccc2cnccc12,24.7%,3.4%,14.5%,21.2%,13.1%,
C(=C/c1ccc(-c2ccccc2)cc1)/C=C/c1ccc(-c2ccccc2)cc1,3.3%,4%,-0.2%,-29.2%,6.95%,
COc1ccc(C2=Nc3c(nc(SC)[nH]c3=O)NC(c3ccccc3)C2)cc1 (stereo not drawn),9.45%,9.3%,19.3%,6.15%,28.3%,
CC(=O)OCC1C(OC(C)=O)C(OC(C)=O)C(n2cnc3c(N)ncnc32)N1C(C)=O (stereo not drawn),17.1%,3.75%,16.3%,11.4%,1.5%,
Nc1nc(-c2ccccc2)nc2nc3[nH]c(=O)[nH]c(=O)c3nc12,-12.3%,5.25%,22.8%,0.95%,19.1%,
O=C1c2ccccc2-c2ccc3c4ccc5c6c(ccc(c7ccc1c2c73)c64)C(=O)c1ccccc1-5,53.2%,23.4%,36.8%,30.6%,15.2%,
COc1ccc(/C(Br)=C2\OC(=O)c3ccccc32)cc1,-7.95%,-19.9%,-13.4%,-35.1%,18.4%,
CC(C)CN(CC(C)C)C(=S)[S-].CC(C)CN(CC(C)C)C(=S)[S-].[Zn],54.5%,12.7%,55%,21.4%,4.65%,
C=CCNC(=S)NNC(=S)NCC=C,9.55%,34.1%,10.4%,3.6%,-16.4%,
CC1(C)Cc2[nH]c3ccccc3c(=O)c2-c2nc3ccccc3c(=O)n21,-5.35%,6.05%,4.8%,-35.6%,-2.2%,

SMILES,growth inhibition [1],growth inhibition [2],growth inhibition [3],growth inhibition [4],growth inhibition [5],growth inhibition [6] [%]
CC1OC(OCc2ccc(-c3ccccc3)cc2)CC(N)C1O (stereo not drawn),-1.9%,28.9%,24.6%,-6.85%,29.6%,
Cc1cc2c(c3ccccc13)C(O)c1ccccc1-2 (stereo not drawn),-7.85%,5.95%,1.5%,-15.4%,3.85%,
CN(CCCCl)Cc1ccccc1,1.85%,-26.8%,-24.7%,1.35%,-14.3%,
O=[N+]([O-])c1ccc(Oc2c3ccccc3nc3ccccc23)cc1,11.3%,-3.7%,19.6%,-1.8%,-1.4%,
CN(C)c1nc2oc(-c3ccccc3)c(-c3ccccc3)c2c2nncn12,9.65%,7.45%,2.9%,16.9%,12.1%,
Cc1nnc2n(c1=O)CCCN2C,-0.35%,6.2%,11.6%,-11.8%,15.8%,
O=C(Nc1ccc(C(=O)O)cc1)Nc1cccc(F)c1,14.8%,8.35%,10.2%,14.6%,22.6%,
CC1=NN(c2cccc([N+](=O)[O-])c2)C(=O)C1,13.9%,-25%,10.7%,-5.7%,16.8%,
O=C(O)c1c(Br)c(Br)c(Br)c(Br)c1C(=O)Nc1ccc(Cl)cc1C(F)(F)F,1.35%,10.1%,11.1%,-6.55%,0.3%,
CC(CN(C)C)C(=O)c1ccccc1C(=O)O (stereo not drawn),-44.9%,-24.9%,-36%,-35.2%,-2.05%,-16.7
CC(=O)NC1CC2c3ccccc3C1([N+](=O)[O-])c1ccccc12 (stereo not drawn),4.1%,17.6%,15.6%,6.45%,-4.6%,
Cc1ccnn1CCc1ccc(Cl)cc1Cl,18.1%,15.3%,34.1%,11.4%,29.5%,
CN(C)CCCC[N+](C)(C)Cc1ccc(C[N+](C)(C)CCCC[N+](C)(C)Cc2ccc(CCl)cc2)cc1,-9.7%,-15%,-7.2%,-0.95%,-1.9%,
CCC(=O)c1cc(-c2cc(C(=O)CC)[nH]n2)n[nH]1,-27.5%,3.95%,-5.7%,-18.4%,2.15%,
C(=NCc1ccccc1)c1ccccc1-c1ccccc1C=NCc1ccccc1,98% (active),98.7% (active),98.8% (active),91.8% (active),97.2% (active),
O=c1c2c(oc(=Nc3ccccc3)n1-c1ccccc1)CC1(CCCCC1)C2,5.45%,1.75%,-0.1%,-15.2%,-10.9%,
O=C1NC(CN2CCCCC2)C(=O)NC1CN1CCCCC1 (stereo not drawn),-1.1%,-13.4%,8.7%,-8.7%,-20.1%,
CN1C(=O)C(=O)OC1=C(c1ccccc1)c1ccccc1,2.9%,-4.6%,0.85%,-30.9%,-17.6%,
Cc1ccc(-c2nc3ccccc3c(=O)o2)cc1,11.4%,-9.05%,-6.05%,-8.6%,4.75%,
NC(=O)/N=C/c1c(O)c2ccccc2oc1=O,9.6%,-0.8%,-11.6%,-3.35%,-42%,-3.1
CC1(O)CCC2CC1C2(C)CO (stereo not drawn),2%,7.45%,-9.15%,-28.4%,-7.05%,3.1
